In PubChem BioAssay (NCATS) one finds Potency and outcome data, which are given here for 26 compounds.

Results filed as inconclusive are left out. Entries that show only a call come without a potency. The source made the active and inactive calls. Calls come from the whole dose curve; as a rule, active = well fitted curve in the direction sought with a large enough effect; inconclusive = small, poorly fitted or top-dose-only effect, or another doubt; inactive = no such curve, though single readings can be large; an effect the other way counts as inactive or inconclusive.

Assay [1] is described as follows: P-glycoprotein substrates identified in KB-3-1 adenocarcinoma cell line, qHTS therapeutic library screen (AID 1346986). Note: nearly all actives have a fitted effect of over 60% in size. The conditions noted are these: KB-3-1 parental cells viability, CellTiter-Glo, 72 h; series mostly up to 44.5 µM. The method, boiled down:
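In 1536-well format, 500 cells/well received pinned compound titrations and were incubated 72 h, 5% CO2. Viability was read by CellTiter-Glo; cytotoxic if AC50 < 10 uM and efficacy >50%.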
On the technique in general: qHTS replaces the single test concentration by a dilution series.

Assay [2] is described as follows: P-glycoprotein substrates identified in KB-8-5-11 adenocarcinoma cell line, qHTS therapeutic library screen (AID 1346987). Note: nearly all actives have a fitted effect of over 65% in size. The conditions noted are these: KB-8-5-11 (P-gp overexpressing) viability, CellTiter-Glo, 72 h; series mostly up to 44.5 µM. The method in brief:
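Luminescence from CellTiter-Glo, read 5 min after addition, quantified survival of KB-8-5-11 (P-gp-overexpressing) cells exposed to compounds for 72 h. AC50 was derived from concentration-response curves.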

For the compound `CN1CCN(C2=Nc3ccccc3Nc3ccc(O)cc32)CC1`, in assay [1], the Potency entry is “inactive”.

Consider `O=C1OC(c2ccc(O)cc2)C(O)=C1Cc1ccccc1` (stereo not drawn), for which, in assay [1], the Potency result is “inactive”.

For `COc1c2c(c(C)c3c1C(=O)OC3)OC1(C)CC(O)C34OC(OC)(CCC3(C)C1C2)OC4(C)CO` (stereo not drawn), the Potency result in assay [1] and in assay [2] was “inactive” each time.

As to `C=C1CCC2(OC1)OC1CC3C4CC=C5CC(O)CC(O[C@@H]6OC[C@H](OC(=O)C(O)C(C)CC)[C@H](O)[C@H]6O[C@@H]6O[C@@H](C)[C@H](O)[C@@H](O)[C@H]6O)C5(C)C4CCC3(C)C1C2C` (stereo partly drawn), the outcome in assay [1] is “inactive [at 9.29 µM]”.

Turning to `CC(C)=CCC(O)[C@](C)(O)C1[C@H](O)C[C@@]2(C)C3CC=C4C(C[C@H](O)[C@@H](O[C@@H]5O[C@H](CO)[C@@H](O)[C@H](O)[C@H]5O)C4(C)C)[C@]3(C)C(=O)C[C@]12C` (stereo partly drawn), the Potency result in assay [1] and in assay [2] was “inactive” each time.

As for `C=C[C@H]1[C@H](O[C@@H]2O[C@H](CO)[C@@H](O)[C@H](O)[C@H]2O)OC=C(C(=O)OC)[C@H]1CC=O`, the Potency result in assay [1] and in assay [2] was “inactive” each time.

Take `CC(=O)c1[nH]cc(CCC(=O)O)c1CC(=O)O`: the Potency entry in assay [1] and in assay [2] was “inactive” throughout.

As to `OCC(O)C(c1c[nH]c2ccccc12)c1c[nH]c2ccccc12` (stereo not drawn), the Potency entry in assay [1] and in assay [2] was “inactive” throughout.

Consider `COC(=O)C[C@@H]1C(C(=O)O)=CO[C@@H](O[C@@H]2O[C@H](CO)[C@@H](O)[C@H](O)[C@H]2O)/C1=C\COC(=O)/C=C/c1ccc(O)c(OC)c1`, for which the Potency entry in assay [1] and in assay [2] was “inactive” in each case.

As for `C=C1CCC2[C@](C)(CCC[C@]2(C)C(=O)O)[C@H]1CC/C(C)=C/C(=O)OC` (stereo partly drawn), the Potency entry in assay [1] is “inactive”.

Take `CC(=O)/C=C/C1C(C)CC(O[C@@H]2O[C@H](CO)[C@@H](O)[C@H](O)[C@H]2O)CC1(C)C` (stereo partly drawn): the Potency result in assay [1] and in assay [2] was “inactive” throughout.

For `COc1cc(/C=C/C(=O)O[C@H]2C[C@@H]3C(C(=O)O)=CO[C@@H](O[C@@H]4O[C@H](CO)[C@@H](O)[C@H](O)[C@H]4O)[C@@H]3[C@H]2C)ccc1O`, the Potency entry in assay [1] was “inactive”.

Consider `CC(C)=C1CC2C(CCC2(C)O)C(C)(O)CC1=O` (stereo not drawn), for which the Potency result in assay [1] is “inactive”.

`CCCc1[nH]nc2c1C(c1cc(Cl)cc(Cl)c1O)C(C#N)=C(N)O2` (stereo not drawn): in assay [1], the Potency entry was “inactive”.

Take `C/C(=C\CCC(C)CCO)C(=O)OC[C@H]1O[C@@H](O[C@@H]2OC=C(C(=O)O)[C@H]3CC[C@](C)(O)[C@@H]23)C(O)[C@@H](O)C1O` (stereo partly drawn): in assay [1], the Potency result is “inactive”.

As to `COC(=O)C1=COC(OC2OC(CO)C(O)C(O)C2O)C2C(COC(=O)/C=C/c3ccc(O)c(O)c3)C(O)C(O)C12` (stereo not drawn), the Potency result in assay [1] and in assay [2] was “inactive” each time.

In the case of `Cc1occc(=O)c1O[C@@H]1O[C@H](COC(=O)CC(C)(O)CC(=O)O)[C@@H](O)[C@H](O)[C@H]1O` (stereo partly drawn), the Potency entry in assay [1] and in assay [2] was “inactive” in each case.

Regarding `O=C(OCC1=CC(Cl)C(O)C(OC(=O)c2ccccc2)C1O)c1ccccc1` (stereo not drawn), the Potency result in assay [1] is “inactive”.

As for `Cc1[nH]c2ccccc2c1CC(=O)N[C@@H](Cc1ccccc1)C(=O)N(C)c1ccccc1`, in assay [1], the Potency result was “inactive”.

Regarding `COC(=O)C1=CO[C@@H](O[C@@H]2O[C@H](CO)[C@@H](O)[C@H](O)[C@H]2O)C2C1CC(O)C2C` (stereo partly drawn), the Potency result in assay [1] and in assay [2] was “inactive” throughout.

As for `CC1(C)CC[C@]2(C(=O)O[C@@H]3O[C@H](CO)[C@@H](O)[C@H](O)[C@H]3O)CC[C@]3(C)C(=CCC4[C@@]5(C)C[C@@H](O)[C@H](O)[C@@](C)(CO)C5[C@H](O)C[C@]43C)C2[C@@H]1O` (stereo partly drawn), the Potency entry in assay [1] is “inactive”.

For the compound `C/C=C(\C)C(=O)OC[C@H]1O[C@H](O[C@H]2O[C@H](CO)[C@@H](O)[C@H](O)[C@H]2O[C@@H]2O[C@H](CO)[C@@H](O)[C@H](O)[C@H]2O)[C@H](O[C@@H]2O[C@H](CO)[C@@H](O)[C@H](O)[C@H]2O)[C@@H](O)[C@@H]1O`, the Potency entry in assay [1] was “inactive”.

`Nc1ncnc2c1c(COc1cccc(Cl)c1)nn2C1CCOCC1`: the Potency result in assay [1] was “inactive”.

On to `OC[C@H]1O[C@@H](OC[C@H]2O[C@@H](OCc3ccccc3)[C@H](O)[C@@H](O)[C@@H]2O)[C@H](O)[C@@H](O)[C@@H]1O`, for which the Potency result in assay [1] and in assay [2] was “inactive” throughout.

For the compound `CC1(CO)CC(O)C2(C)CCC3(C)C(=CCC4C5(C=O)CCC(OC6OC(C(=O)O)C(O)C(O)C6OC6OC(C(=O)O)C(O)C(O)C6O)C(C)(C)C5CCC43C)C2C1` (stereo not drawn), the outcome in assay [1] is “inactive [at 9.29 µM]”.

Consider `C/C=C(/C)C(=O)OC1CC(C)(C)CC2C3=CCC4C5(C)CCC(OC6OC(C)C(OC7OC(C(=O)O)C(O)C(OC8OC(CO)C(O)C(O)C8OC8OC(CO)C(O)C(O)C8O)C7O)C(O)C6O)C(C)(C)C5CCC4(C)C3(C)C(OC(=O)/C=C/C=C/C=C/CCC)C(OC(C)=O)C12CO` (stereo not drawn), for which the outcome in assay [1] and in assay [2] was “inactive [at 9.29 µM]” throughout.
